Results filed as inconclusive are left out. Active and inactive are the calls of the source. Unless noted, the call rests on the fitted dose curve; in most records, active means well fitted curve in the direction sought with a large enough effect; inconclusive means small, poorly fitted or top-dose-only effect, or another doubt; inactive means no such curve, though single readings can be large; an effect the other way counts as inactive or inconclusive.
How the values were obtained:
[1] = molecular target: Cytochrome P450 1A2 (Homo sapiens) (UniProt P05177); assay: p450-cyp1a2 (AID 410; calls by dose curve; further: potency means the concentration at half of the fitted maximal effect)
Chain of Cytochrome P450 1A2 (Homo sapiens) (P05177 whole entry, looked up): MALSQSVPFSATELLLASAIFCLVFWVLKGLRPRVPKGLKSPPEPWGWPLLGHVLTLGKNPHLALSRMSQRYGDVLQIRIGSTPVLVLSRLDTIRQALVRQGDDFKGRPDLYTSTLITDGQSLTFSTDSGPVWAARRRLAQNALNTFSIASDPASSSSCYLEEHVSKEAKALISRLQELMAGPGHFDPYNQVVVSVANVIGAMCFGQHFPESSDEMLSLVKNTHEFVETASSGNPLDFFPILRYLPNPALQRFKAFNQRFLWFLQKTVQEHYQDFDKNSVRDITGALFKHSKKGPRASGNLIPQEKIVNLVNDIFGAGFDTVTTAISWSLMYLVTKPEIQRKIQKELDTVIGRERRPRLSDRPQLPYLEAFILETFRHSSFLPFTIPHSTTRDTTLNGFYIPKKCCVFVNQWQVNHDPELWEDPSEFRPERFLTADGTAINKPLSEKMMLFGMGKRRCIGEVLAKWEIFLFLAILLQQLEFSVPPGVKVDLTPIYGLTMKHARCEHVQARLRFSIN
Outline: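 Luminescent readout of luciferin formed from Luciferin-ME by human CYP1A2; data normalized against complete inhibition by 57 uM furafylline. Enzyme 20nM, substrate 100uM at Km, 100mM KPO4 buffer, 60 min reaction at room temperature.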

[2] = molecular target: Glucocorticoid receptor (Homo sapiens) (UniProt P04150); assay: GR-GFP Redistribution (AID 450;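 active means compounds whose dose series gives a full or clear partial fitted curve of increased nuclear translocation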; further: potency means the concentration at half of the fitted maximal effect)
Chain of Glucocorticoid receptor (Homo sapiens) (P04150 whole entry, looked up, the tested form may be a part): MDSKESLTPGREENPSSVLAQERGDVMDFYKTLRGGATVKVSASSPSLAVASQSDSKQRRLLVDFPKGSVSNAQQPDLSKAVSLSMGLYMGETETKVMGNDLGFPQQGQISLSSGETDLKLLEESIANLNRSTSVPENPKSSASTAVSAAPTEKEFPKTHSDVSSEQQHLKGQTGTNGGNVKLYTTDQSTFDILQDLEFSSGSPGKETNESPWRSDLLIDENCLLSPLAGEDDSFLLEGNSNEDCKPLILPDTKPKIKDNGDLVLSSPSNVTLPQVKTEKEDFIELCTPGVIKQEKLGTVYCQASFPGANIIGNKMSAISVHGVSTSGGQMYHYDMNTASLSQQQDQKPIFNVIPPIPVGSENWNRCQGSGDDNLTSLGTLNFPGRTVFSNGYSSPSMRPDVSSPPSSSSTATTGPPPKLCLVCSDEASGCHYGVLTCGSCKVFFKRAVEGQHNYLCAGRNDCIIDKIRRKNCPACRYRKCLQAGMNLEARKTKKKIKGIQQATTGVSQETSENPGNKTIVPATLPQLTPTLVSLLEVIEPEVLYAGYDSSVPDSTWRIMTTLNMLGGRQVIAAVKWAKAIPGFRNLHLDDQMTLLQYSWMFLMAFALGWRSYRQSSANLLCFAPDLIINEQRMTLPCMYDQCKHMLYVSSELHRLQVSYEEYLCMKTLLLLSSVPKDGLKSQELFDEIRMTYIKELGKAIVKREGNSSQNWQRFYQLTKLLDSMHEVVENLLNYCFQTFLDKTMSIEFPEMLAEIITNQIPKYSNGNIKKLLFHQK

[3] = molecular target: Glucocorticoid receptor (Homo sapiens) (UniProt P04150); assay: GR-EFC Redistribution (AID 451; calls by dose curve; further: potency means the concentration at half of the fitted maximal effect); settings: CHO-K1 GR-EFC translocation, beta-gal luminescence, 2 h
Outline: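 CHO-K1 cells expressing nuclear EA and GR-ED fragments of b-gal; compounds titrated up to 46 uM final, 2 h at 37 C. GR nuclear translocation read as complemented b-gal luminescence after 1 h RT detection.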

[4] = molecular target: 3',5'-cyclic-AMP phosphodiesterase 4B (Homo sapiens) (UniProt Q07343); assay: qHTS Assay for Inhibitors of PDE-IV (AID 607; active means well fitted activation curve with a large enough effect in the main read-out, with a control signal flat, not every such curve was filed as active; further: potency means the concentration at half of the fitted maximal effect)
Chain of 3',5'-cyclic-AMP phosphodiesterase 4B (Homo sapiens) (Q07343 whole entry, looked up): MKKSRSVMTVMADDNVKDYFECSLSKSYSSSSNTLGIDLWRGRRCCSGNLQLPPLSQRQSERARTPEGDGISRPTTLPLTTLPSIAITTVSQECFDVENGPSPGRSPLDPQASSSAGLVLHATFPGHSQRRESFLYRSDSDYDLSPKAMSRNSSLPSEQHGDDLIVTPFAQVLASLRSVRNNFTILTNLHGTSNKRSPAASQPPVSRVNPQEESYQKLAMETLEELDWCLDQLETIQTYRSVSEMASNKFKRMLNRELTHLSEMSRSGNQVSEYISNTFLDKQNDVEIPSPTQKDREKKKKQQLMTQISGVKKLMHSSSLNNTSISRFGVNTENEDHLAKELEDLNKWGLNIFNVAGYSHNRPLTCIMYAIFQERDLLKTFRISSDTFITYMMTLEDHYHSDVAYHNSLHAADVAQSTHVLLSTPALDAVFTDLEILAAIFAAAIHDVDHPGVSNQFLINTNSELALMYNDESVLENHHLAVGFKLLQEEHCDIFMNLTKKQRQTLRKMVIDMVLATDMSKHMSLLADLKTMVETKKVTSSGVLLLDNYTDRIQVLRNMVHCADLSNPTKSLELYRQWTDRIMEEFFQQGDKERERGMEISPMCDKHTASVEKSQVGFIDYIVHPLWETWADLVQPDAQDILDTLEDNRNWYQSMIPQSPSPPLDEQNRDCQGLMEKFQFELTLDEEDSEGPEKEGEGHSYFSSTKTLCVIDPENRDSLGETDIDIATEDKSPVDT
Outline: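 The readout is membrane depolarisation from a cAMP-sensing CNG channel, detected with a potential dye at ex 535/em 590. Cells were HEK293-derived (endogenous PDE-IV) at 1000 cells/well, titrated up to 22.9 uM final.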

[5] = molecular target: DNA dC->dU-editing enzyme APOBEC-3G (Homo sapiens) (UniProt Q9HC16); assay: qHTS for inhibitors of Vif-A3G interactions: Validation (AID 588379); further: 0% is about no effect
Chain of DNA dC->dU-editing enzyme APOBEC-3G (Homo sapiens) (Q9HC16 whole entry, looked up): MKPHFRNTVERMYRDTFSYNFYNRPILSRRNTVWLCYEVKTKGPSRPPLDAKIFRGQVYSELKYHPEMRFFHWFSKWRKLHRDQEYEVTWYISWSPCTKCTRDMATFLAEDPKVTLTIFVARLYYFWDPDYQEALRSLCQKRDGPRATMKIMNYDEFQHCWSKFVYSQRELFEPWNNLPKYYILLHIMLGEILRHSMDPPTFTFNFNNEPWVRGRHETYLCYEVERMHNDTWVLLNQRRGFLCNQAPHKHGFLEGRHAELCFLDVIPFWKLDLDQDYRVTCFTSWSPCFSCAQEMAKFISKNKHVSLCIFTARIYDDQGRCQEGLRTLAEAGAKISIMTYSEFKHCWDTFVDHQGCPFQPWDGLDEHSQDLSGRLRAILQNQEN
Outline: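 HeLa cells stably expressing Vif and A3G-eYFP, 700 cells/well, incubated overnight at 37 deg C, then exposed to compound overnight at 37 deg C. Inhibition of Vif-mediated degradation read as increased yellow fluorescence (Ex 488/Em 500-530) by laser-scanning cytometry.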

[6] = molecular target: Androgen receptor (Homo sapiens) (UniProt P10275); assay: qHTS assay for small molecule agonists of androgen receptor signaling (AID 588515; active means well fitted curve in the direction sought with a large enough effect in the signal ratio, with a control signal flat; the % refers to the signal ratio; further: on the % scale 0 is the no-effect control and ±100 the full control effect); settings: AR-UAS-bla HEK293, beta-lactamase ratio, agonist 16 h; stronger effect = higher value
Outline: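 EC50 and efficacy came from Hill fits of titrations (up to 92 uM) normalized to 30 nM R1881 as 100% and DMSO as 0%. Compound exposure was 16 h at 37 C on AR-UAS-bla HEK293 cells, with a 405/460/530 nm CCF4 fluorescence read.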

[7] = molecular target: Androgen receptor (Homo sapiens) (UniProt P10275); assay: qHTS assay for small molecule antagonists of androgen receptor signaling (AID 588516; active means well fitted curve in the direction sought with a large enough effect in the signal ratio, with a control signal flat, not every such curve was filed as active; the % refers to the signal ratio; further: on the % scale 0 is the no-effect control and ±100 the full control effect)
Outline: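 Compounds tested in titration against 10 nM R1881 in AR-responsive bla reporter HEK 293 cells; CCF4 fluorescence (460/530 nm) after 16 h exposure gave IC50 and efficacy.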

[8] = molecular target: Bile acid receptor (Homo sapiens) (UniProt Q96RI1); assay: qHTS assay for small molecule antagonists of farnesoid X receptor signaling (AID 588526; calls by dose curve; further: on the % scale 0 is the no-effect control and ±100 the full control effect)
Outline: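 Antagonist mode: titrated compounds tested against chenodeoxycholic acid stimulation (normalized to 50 uM CDCA and DMSO) in GeneBLAzer HEK293T cells for 16 h. Beta-lactamase read by CCF4 fluorescence; IC50 from Hill fits.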

[9] = molecular target: Glucocorticoid receptor (Homo sapiens) (UniProt P04150); assay: qHTS assay for small molecule agonists of glucocorticoid receptor signaling (AID 588532; active means well fitted curve in the direction sought with a large enough effect in the signal ratio, with a control signal flat; the % refers to the signal ratio;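 further: 100% = dexamethasone at 0.1 µM and 0% = DMSO only wells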); settings: HeLa MMTV-bla, beta-lactamase ratio, agonist, 18 h; stronger effect = higher value; percent of dexamethasone control, DMSO zero
Outline: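 Cells were plated and rested 3-5 h at 37 C, compounds were added in titration and incubated 18 h, then CCF4 substrate was loaded for 2 h at RT before reading blue/green fluorescence. EC50 came from Hill-equation fitting.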

[10] = molecular target: Peroxisome proliferator-activated receptor gamma (Homo sapiens) (UniProt P37231); assay: qHTS assay for small molecule antagonists of peroxisome proliferator-activated receptor gamma signaling (AID 588537; active means well fitted inhibition curve with a large enough effect in the signal ratio, with a control signal flat, not every such curve was filed as active; the % refers to the signal ratio;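 further: reporter cells co-stimulated with 50 nM rosiglitazone agonist during compound treatment; % of control where 0% means no effect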)
Outline: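 PPARγ-UAS-bla HEK293 cells (3000/well) in 1% charcoal/dextran-stripped FBS are treated with compound, then stimulated with 50 nM rosiglitazone for 16 h at 37 °C. Read-out is CCF4 β-lactamase fluorescence after 2 h at RT. IC50 comes from Hill fits normalised to rosiglitazone and DMSO.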

[11] = molecular target: Vitamin D3 receptor (Homo sapiens) (UniProt P11473); assay: qHTS assay for small molecule agonists of vitamin D receptor signaling (AID 588543; calls by dose curve;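 further: 0% = DMSO basal and 100% = reference agonist control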)
Outline: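 Measured: β-lactamase reporter activity (CCF4, 405 nm excitation, 460/530 nm emission) in HEK293T VDR-UAS-bla cells after 16 h compound exposure at 37 °C. Normalization against 50 nM 1α,25-dihydroxyvitamin D3 and DMSO; Hill-fit EC50.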

[12] = molecular target: Thyroid hormone receptor beta (Homo sapiens) (UniProt P10828); assay: qHTS assay for small molecule agonists of thyroid hormone receptor beta signaling (AID 588545; calls by dose curve;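 further: 0% = DMSO only and 100% = 10 nM T3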)
Chain of Thyroid hormone receptor beta (Homo sapiens) (P10828 whole entry, looked up): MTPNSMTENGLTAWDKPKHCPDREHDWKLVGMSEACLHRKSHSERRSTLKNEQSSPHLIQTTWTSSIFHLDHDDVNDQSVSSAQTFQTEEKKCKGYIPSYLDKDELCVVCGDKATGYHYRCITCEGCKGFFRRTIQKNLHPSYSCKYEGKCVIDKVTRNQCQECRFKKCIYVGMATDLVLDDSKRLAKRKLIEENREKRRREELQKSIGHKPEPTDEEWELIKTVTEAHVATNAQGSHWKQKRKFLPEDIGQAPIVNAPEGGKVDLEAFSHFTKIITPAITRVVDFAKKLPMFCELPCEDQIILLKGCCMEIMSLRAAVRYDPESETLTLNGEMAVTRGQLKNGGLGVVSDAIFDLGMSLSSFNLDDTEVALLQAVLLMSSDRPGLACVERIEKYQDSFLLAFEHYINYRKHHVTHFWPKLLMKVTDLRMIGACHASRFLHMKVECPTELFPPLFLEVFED
Outline: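 TR-UAS-bla-GripTite HEK 293 cells in medium with 2% charcoal/dextran FBS, 0.1 mM NEAA and 1 mM sodium pyruvate were treated with titrated compounds for 18 hrs at 37 C. Beta-lactamase reporter was read with CCF4 dye (ex 405, em 460/530 nm); EC50 from Hill fits.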

[13] = qHTS assay for small molecule antagonists of retinoid X receptor alpha signaling (AID 588546; active means well fitted inhibition curve with a large enough effect in the signal ratio, with a control signal flat, not every such curve was filed as active; the % refers to the signal ratio;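 further: cells stimulated with 9-cis-retinoic acid as agonist; on the % scale 0 is the no-effect control and ±100 the full control effect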); settings: HEK293T RXRa-UAS-bla, beta-lactamase ratio, antagonist mode; measured here: W530 green channel, cytotoxicity proxy
Outline: (§1)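 Beta-lactamase reporter inhibition, read as CCF4 fluorescence ratio (ex 405, em 460/530 nm) after 2 h at RT. HEK293T UAS-bla cells, 2500/well, were stimulated with 9-cis-RA at 500 or 100 nM final alongside test compound for 18 h at 37 C.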

[14] = molecular target: Retinoic acid receptor RXR-alpha (Homo sapiens) (UniProt P19793); assay: as above; settings: HEK293T RXRa-UAS-bla, beta-lactamase ratio, antagonist mode
Outline: as §1

[15] = molecular target: Thyroid hormone receptor beta (Homo sapiens) (UniProt P10828); assay: qHTS assay for small molecule antagonists of thyroid hormone receptor beta signaling (AID 588547; active means well fitted inhibition curve with a large enough effect in the signal ratio, with a control signal flat, not every such curve was filed as active; the % refers to the signal ratio); settings: TR-UAS-bla HEK293, beta-lactamase ratio, antagonist mode, 18 h
Outline: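 TR-UAS-bla GripTite HEK293 cells in 2% charcoal/dextran FBS medium; compounds 0.59 nM to 92 uM with T3 at 0.4nM final, 18 h at 37 C. Beta-lactamase read by CCF4 fluorescence (460/530 nm); Hill fits gave IC50 and efficacy.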

[16] = qHTS assay for small molecule agonists of the antioxidant response element (ARE) signaling pathway (AID 651741; active means well fitted activation curve with a large enough effect in the signal ratio; the % refers to the signal ratio; further: potency means the concentration at half of the fitted maximal effect)
Outline: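 CellSensor ARE-bla HepG2 cells (2,000/well) carrying ARE-driven beta-lactamase, exposed 16 h at 37 C. LiveBLAzer B/G FRET substrate added for 2 h at room temperature; fluorescence intensity read.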

[17] = qHTS assay for small molecule activators of the nuclear factor-kappa B (NF-kB) signaling pathway (AID 651749; active means well fitted activation curve with a large enough effect in the signal ratio; the % refers to the signal ratio; further: series mostly up to about 77 µM; % of control where 0% means no effect); settings: NF-kB-bla ME-180 cells, beta-lactamase FRET ratio, 16 h; stronger effect = higher value
Outline: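 NF-kB-bla ME-180 cells carrying a beta-lactamase reporter under an NF-kB response element, 2,000 cells/well, exposed to compound for 16 hr at 37C; FRET-based beta-lactamase fluorescence read-out of pathway activation.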

[18] = qHTS assay for environmental chemicals that activate the Aryl hydrocarbon Receptor (AhR) signaling pathway (AID 651777); settings: 1A2-DRE human hepatoma cells, luciferase, 24 h; activation: stronger effect = higher value; further: % of control where 0% means no effect; nearly all actives have a fitted effect of over 15% in size
Outline: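 Luminescence (One-Glo, 30 min, room temperature) reports AhR-driven luciferase in stably transfected human hepatoma cells bearing DRE and CYP1A2 promoter. Cells (1,200/well) were treated with compound for 24 hr at 37 C in qHTS format.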

[19] = molecular target: Peroxisome proliferator-activated receptor alpha (Homo sapiens) (UniProt Q07869); assay: qHTS assay for small molecule agonists of the peroxisome proliferator-activated receptor alpha (PPARalpha) signaling pathway (AID 651778); settings: PathHunter PPARalpha complementation, chemiluminescence, 6 h; max response: stronger effect = higher value; further: % of control where 0% means no effect
Outline: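 Enzyme-fragment complementation assay in which ligand-bound PPARalpha translocates and forms an active enzyme that generates chemiluminescence. Cells were plated overnight, exposed to compound for 6 hr at 37 C, and then given detection reagent for 60 min at room temperature.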

[20] = qHTS assay for small molecule agonists of the antioxidant response element (ARE) signaling pathway measured by Nrf2-dependant transcriptional activity - cell viability counter screen (AID 720653; active means well fitted curve in the direction sought with a large enough effect in the repeat runs; an effect the other way counts as inactive or inconclusive; further: on the % scale 0 is the no-effect control and ±100 the full control effect); settings: ARE-bla HepG2 viability, CellTiter-Glo ATP luminescence, 16 h; max response: stronger effect = lower value
Outline: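 ARE-bla HepG2 cells treated with compounds for 16 h at 37C; this counter screen measures viability as intracellular ATP by CellTiter-Glo luminescence after 30 min at room temperature.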

[21] = qHTS assay for cell viability of HEK293 cells (AID 743288); settings: ATP luminescence (CellTiter-Glo), 18 h; max response: stronger effect = lower value; further: on the % scale 0 is the no-effect control and ±100 the full control effect; nearly all actives have a fitted effect of over 50% in size
Outline: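 Luminescent ATP quantitation served as the viability read-out. Cells (parental HEK293, 2,000/well) received compounds after at least 5 h at 37 C and were exposed for 18 h before a 30 min room-temperature reagent step.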

[22] = qHTS assay for cell viability of the p53RE-bla HCT-116 cell line (AID 743292); further: on the % scale 0 is the no-effect control and ±100 the full control effect; nearly all actives have a fitted effect of over 55% in size
Outline: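 ATP-based luminescent viability (CellTiter-Glo, 30 min RT) after 16 h compound treatment at 37 C of p53RE-bla HCT-116 cells, seeded at 4,000 cells/well and rested 5 h before dosing.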

[23] = molecular target: Nuclear receptor subfamily 1 group I member 2 (Rattus norvegicus) (UniProt Q9R1A7); assay: qHTS assay for small molecule activators of the rat pregnane X receptor (rPXR) signaling pathway (AID 651751; call rule not given here; further: 0% is about no effect); settings: rPXR reporter cells, luciferase (One-Glo), 24 h
[24] = qHTS assay for small molecule activators of the human pregnane X receptor (PXR) signaling pathway (AID 720659; call rule not given here; further: 0% is about no effect)
[25] = molecular target: Mitogen-activated protein kinase 10 (Mus musculus) (UniProt Q61831); assay: JNK3 AlphaScreen Assay (AID 530; active means well fitted curve in either direction with a large enough effect, not every such curve was filed as active)
Outline: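 Pre-activated (IL-1β/TNFα) JNK3 in HepG2 lysates phosphorylates biotin-GST-cJun(1-79), 10 uM ATP; anti-phospho-cJun(Ser73) AlphaScreen read at room temperature, pH 7.6 Tris buffer. Compounds pre-incubated 15 min as titrations.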

[26] = molecular target: Cytochrome P450 2C9 (Homo sapiens) (UniProt P11712); assay: qHTS Assay for Inhibitors and Substrates of Cytochrome P450 2C9 (AID 883); further: nearly all actives have a fitted effect of over 60% in size; further: potency means the concentration at half of the fitted maximal effect
Chain of Cytochrome P450 2C9 (Homo sapiens) (P11712 whole entry, looked up): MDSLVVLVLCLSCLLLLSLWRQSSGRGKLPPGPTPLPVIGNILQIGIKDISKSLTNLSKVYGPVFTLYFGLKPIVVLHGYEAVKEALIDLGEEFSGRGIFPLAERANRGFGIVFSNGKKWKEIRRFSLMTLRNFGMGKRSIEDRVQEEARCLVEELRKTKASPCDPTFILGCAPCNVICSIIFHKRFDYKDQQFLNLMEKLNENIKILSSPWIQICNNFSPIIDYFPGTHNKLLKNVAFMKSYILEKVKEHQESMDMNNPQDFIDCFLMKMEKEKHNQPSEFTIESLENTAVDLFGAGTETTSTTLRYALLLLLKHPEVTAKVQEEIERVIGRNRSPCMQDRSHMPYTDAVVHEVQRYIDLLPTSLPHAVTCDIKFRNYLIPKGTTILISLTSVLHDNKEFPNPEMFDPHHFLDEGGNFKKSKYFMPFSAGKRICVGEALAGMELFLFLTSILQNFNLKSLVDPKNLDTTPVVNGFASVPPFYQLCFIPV
Outline: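 10nM CYP2C9 + 100uM Luciferin-H (=KM), 25mM KPO4; cpd 10 min 37C; NADPH regen, 60 min 37C; stop/detect with P450 Glo-Buffer 20 min; luminescence. Norm. to 57uM sulphaphenazole as full inhibition.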

[27] = molecular target: Cytochrome P450 2D6 (Homo sapiens) (UniProt P10635); assay: qHTS Assay for Inhibitors and Substrates of Cytochrome P450 2D6 (AID 891); further: nearly all actives have a fitted effect of over 60% in size; further: potency means the concentration at half of the fitted maximal effect
Chain of Cytochrome P450 2D6 (Homo sapiens) (P10635 whole entry, looked up): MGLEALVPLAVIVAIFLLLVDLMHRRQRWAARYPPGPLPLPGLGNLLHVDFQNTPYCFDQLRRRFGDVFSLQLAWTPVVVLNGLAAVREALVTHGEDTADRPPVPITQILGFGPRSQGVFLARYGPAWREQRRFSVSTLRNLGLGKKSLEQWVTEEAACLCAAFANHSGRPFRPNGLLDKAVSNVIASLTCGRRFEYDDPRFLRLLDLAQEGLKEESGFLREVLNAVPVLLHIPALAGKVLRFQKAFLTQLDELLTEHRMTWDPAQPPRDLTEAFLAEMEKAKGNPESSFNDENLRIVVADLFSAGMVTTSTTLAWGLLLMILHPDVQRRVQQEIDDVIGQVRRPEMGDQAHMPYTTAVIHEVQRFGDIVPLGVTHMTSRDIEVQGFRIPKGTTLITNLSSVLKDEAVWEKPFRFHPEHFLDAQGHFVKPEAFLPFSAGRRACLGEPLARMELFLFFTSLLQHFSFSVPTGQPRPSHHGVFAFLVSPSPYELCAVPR
Outline: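 Human CYP2D6 (5 nM) with 30 uM Luciferin-ME EGE (at Km) in 100 mM KPO4, compound preincubated 10 min, then NADPH regeneration system for 60 min at room temperature. Luciferin read by luminescence; normalized to 1.43 uM quinidine.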

[28] = molecular target: Cytochrome P450 2C19 (Homo sapiens) (UniProt P33261); assay: qHTS Assay for Inhibitors and Substrates of Cytochrome P450 2C19 (AID 899); further: nearly all actives have a fitted effect of over 60% in size; further: potency means the concentration at half of the fitted maximal effect
Chain of Cytochrome P450 2C19 (Homo sapiens) (P33261 whole entry, looked up): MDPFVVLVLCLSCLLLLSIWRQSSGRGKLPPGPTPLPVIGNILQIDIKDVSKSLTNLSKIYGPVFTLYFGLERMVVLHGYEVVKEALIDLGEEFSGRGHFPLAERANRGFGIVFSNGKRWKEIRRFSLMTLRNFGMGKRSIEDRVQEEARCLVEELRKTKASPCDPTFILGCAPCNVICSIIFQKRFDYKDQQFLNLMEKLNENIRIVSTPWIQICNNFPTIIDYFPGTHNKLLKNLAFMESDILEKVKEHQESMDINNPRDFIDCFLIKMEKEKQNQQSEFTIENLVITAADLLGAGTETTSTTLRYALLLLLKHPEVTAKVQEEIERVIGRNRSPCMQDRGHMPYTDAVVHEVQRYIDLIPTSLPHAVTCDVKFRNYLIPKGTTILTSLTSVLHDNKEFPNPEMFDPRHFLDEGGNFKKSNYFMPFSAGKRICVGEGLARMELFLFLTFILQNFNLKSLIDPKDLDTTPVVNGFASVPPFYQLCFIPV
Outline: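 Luminescent read-out of luciferin formed from Luciferin-H EGE (10uM, equal to KM). Enzyme 5nM in 50mM KPO4; compound added, 10 min at 37C, then NADPH regenerating system for 60 min at 37C. Full inhibition defined by 57uM ketoconazole.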

[29] = molecular target: Cytochrome P450 3A4 (Homo sapiens) (UniProt P08684); assay: qHTS Assay for Inhibitors and Substrates of Cytochrome P450 3A4 (AID 884); further: potency means the concentration at half of the fitted maximal effect; nearly all actives have a fitted effect of over 50% in size
Chain of Cytochrome P450 3A4 (Homo sapiens) (P08684 whole entry, looked up): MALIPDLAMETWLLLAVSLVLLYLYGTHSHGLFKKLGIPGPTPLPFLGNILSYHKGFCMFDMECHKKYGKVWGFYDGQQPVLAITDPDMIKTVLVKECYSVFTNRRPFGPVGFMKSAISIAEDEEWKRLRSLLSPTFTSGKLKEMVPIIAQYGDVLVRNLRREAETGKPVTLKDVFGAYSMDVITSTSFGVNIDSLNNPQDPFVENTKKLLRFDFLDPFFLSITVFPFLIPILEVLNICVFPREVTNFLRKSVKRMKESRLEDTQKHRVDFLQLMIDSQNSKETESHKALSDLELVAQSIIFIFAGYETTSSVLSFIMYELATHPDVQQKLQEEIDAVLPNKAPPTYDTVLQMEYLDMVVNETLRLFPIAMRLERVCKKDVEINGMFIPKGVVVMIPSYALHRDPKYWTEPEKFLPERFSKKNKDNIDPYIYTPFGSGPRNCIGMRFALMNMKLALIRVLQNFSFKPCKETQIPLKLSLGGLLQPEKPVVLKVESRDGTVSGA
Outline: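 20 nM human CYP3A4 with 25 uM Luciferin-PPXE (at KM) in 200 mM KPO4, preincubated 10 min with compound; NADPH regeneration started a 60 min RT reaction. Luciferin detected by luminescence, normalized to 57 uM ketoconazole as full inhibition.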

[30] = molecular target: Cytochrome P450 3A4 (Homo sapiens) (UniProt P08684); assay: qHTS Assay for Activators of Cytochrome P450 3A4 (AID 885); further: nearly all actives have a fitted effect of over 65% in size
Outline: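 Steps: enzyme/substrate mix dispensed; compound added, 10 min RT; NADPH regeneration solution added, 60 min RT; luciferin detection buffer stops reaction; 20 min later luminescence measured.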

CC1(C)CCC(C)(C)c2cc(C(=O)Nc3ccc(C(=O)O)cc3)ccc21
inactive: Potency [2] > 46 µM | Potency [3] > 46 µM | Potency [4] | outcome [5] | activation [6] -12.7% | outcome [7] | Potency [8] | activation [9] -10.3% | Potency [10] | outcome [11] | outcome [12] | max response [14] -51.1% | activity change % (negative = inhibition) [15] 15.7% | activation [17] 1.76% | activation [18] -0.1% | max response [19] 0.0193% | max response [20] -7.97% | max response [21] 1.87% | Potency [22] | max response [23] -9.44% | outcome [24]
active: Potency [1] 31.6 µM | Potency [16] 61.1 µM
2.34%: max response [13]

CC1(C)CC[C@]2(C(=O)O)CC[C@]3(C)C(=CC[C@@H]4[C@@]5(C)CC[C@H](O)C(C)(C)[C@@H]5CC[C@@]43C)[C@@H]2C1
inactive: Potency [1] | Potency [2] > 46 µM | Potency [3] > 46 µM | Potency [25] | Potency [26] | Potency [27] | Potency [28]

COc1ccc(OC)c([C@H]2Nc3ccccc3NC3=C2C(=O)CC(C)(C)C3)c1Br
inactive: Potency [2] > 46 µM | Potency [3] > 46 µM | Potency [25] | Potency [4] | Potency [27]
active: Potency [1] 20 µM | Potency [26] 31.6 µM | Potency [28] 3.16 µM

C=C1C(=O)O[C@H]2C[C@@]3(C)CCCC(=C)[C@@H]3C[C@H]12
active: Potency [1] 20 µM | Potency [4] 7.55 µM | Potency [28] 2.51 µM
inactive: Potency [2] > 46 µM | Potency [3] > 46 µM | Potency [25]

C=C1CC[C@@H]2[C@](C)(CC[C@@H](O)[C@]2(C)CO)[C@@H]1C/C=C1/C(=O)OC[C@H]1O
inactive: Potency [1] | Potency [2] > 46 µM | Potency [3] > 46 µM | Potency [25] | Potency [26] | Potency [27] | Potency [28]

COc1ccc2oc(-c3ccc(O)cc3)cc(=O)c2c1
inactive: Potency [2] > 46 µM | Potency [3] > 46 µM | Potency [4] | Potency [30] | outcome [5]
active: Potency [1] 0.316 µM | Potency [26] 2.51 µM | Potency [29] 3.98 µM | Potency [27] 25.1 µM

CC(=O)[C@@H]1[C@H]2[C@@H](C(=O)[C@H]3OC[C@H]2O3)[C@@H]2C=Cc3ccccc3N12
active: Potency [1] 31.6 µM | Potency [28] 5.01 µM
inactive: Potency [2] > 46 µM | Potency [3] > 46 µM | Potency [4]

From PubChem BioAssay (NCATS)
